Assay results taken from PubChem BioAssay AID1159574 (Broad Institute, 2015).
Measured potencies and affinities stand elsewhere. Activity calls are given as the source filed them.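 How the source made its calls: active means growth inhibitors whose fitted half-maximal dose is no more than twice the top valid dose; inconclusive means flat curve with 30 to 70% inhibition, or unreliable fit; inactive means the rest.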

Test: P. falciparum Dd2 blood-stage growth inhibition, dose response, SYBR Green fluorescence, erythrocytes, dry powder, set 2 (AID 1159574)

## O=C(c1ccccc1F)N1CC(=O)N2[C@@H](CO)[C@H](c3ccc(-c4cccnc4)cc3)[C@@H]2C1
  outcome: inactive

## O=C(c1ccccc1F)N1CC(=O)N2[C@@H](CO)[C@@H](c3ccc(-c4cccnc4)cc3)[C@@H]2C1
  outcome: inactive
